Values joined by “and” are separate entries in the source; they are usually repeats but may differ in a detail not shown here. Equal values may be shown once. Inconclusive results are not listed. A call without a number means that no potency is given here. Where a structure was tested more than once in an assay, its records may differ in their call. Active and inactive are the calls of the source. Unless noted, calls come from the whole dose curve; as a rule, active = well fitted curve in the direction sought with a large enough effect in the repeat runs; inconclusive = weak or mixed curves; inactive = no such curve, though single readings can be large; an effect the other way counts as inactive or inconclusive.
Columns and labels:
[1] = target: Progesterone receptor (Homo sapiens) (UniProt P06401); assay: qHTS assay to identify small molecule agonists of the progesterone receptor (PR) signaling pathway (AID 1346784; calls by dose curve; note: nearly all actives have a fitted effect of over 30% in size; note: potency is the fitted concentration of half-maximal effect)
Sequence of Progesterone receptor (Homo sapiens) (P06401 whole entry, looked up): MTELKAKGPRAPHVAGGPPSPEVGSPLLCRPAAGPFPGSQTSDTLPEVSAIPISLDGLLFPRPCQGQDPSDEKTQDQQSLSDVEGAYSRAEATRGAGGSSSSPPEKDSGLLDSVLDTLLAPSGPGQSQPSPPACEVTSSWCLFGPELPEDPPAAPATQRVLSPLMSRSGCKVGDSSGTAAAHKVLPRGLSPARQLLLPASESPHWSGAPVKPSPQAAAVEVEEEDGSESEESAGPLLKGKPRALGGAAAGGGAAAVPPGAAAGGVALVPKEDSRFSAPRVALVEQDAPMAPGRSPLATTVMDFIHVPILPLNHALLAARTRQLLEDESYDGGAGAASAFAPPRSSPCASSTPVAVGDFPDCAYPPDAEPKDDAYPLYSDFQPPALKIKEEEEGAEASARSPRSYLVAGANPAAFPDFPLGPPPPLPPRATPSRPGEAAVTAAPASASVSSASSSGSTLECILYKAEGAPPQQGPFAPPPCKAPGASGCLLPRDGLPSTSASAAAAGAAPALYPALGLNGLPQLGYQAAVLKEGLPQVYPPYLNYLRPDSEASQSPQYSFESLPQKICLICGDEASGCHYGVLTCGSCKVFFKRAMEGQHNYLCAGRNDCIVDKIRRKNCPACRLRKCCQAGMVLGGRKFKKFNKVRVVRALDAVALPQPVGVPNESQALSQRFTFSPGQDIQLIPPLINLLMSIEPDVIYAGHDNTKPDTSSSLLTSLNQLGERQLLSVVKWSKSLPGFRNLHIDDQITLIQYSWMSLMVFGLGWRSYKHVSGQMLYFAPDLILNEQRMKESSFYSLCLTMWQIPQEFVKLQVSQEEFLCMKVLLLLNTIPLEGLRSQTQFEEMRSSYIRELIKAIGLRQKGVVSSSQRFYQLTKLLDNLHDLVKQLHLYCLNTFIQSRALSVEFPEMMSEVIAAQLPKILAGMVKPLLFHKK
How it was run: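 Agonist qHTS: compounds pinned onto 3,000 PR-UAS-bla HEK 293T cells per well in charcoal-stripped serum medium, 16hr at 37C, then beta-lactamase activity measured by LiveBLAzer FRET fluorescence after 2 hours at room temperature.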

[2] = target: Progesterone receptor (Homo sapiens) (UniProt P06401); assay: qHTS assay to identify small molecule antagonists of the progesterone receptor (PR) signaling pathway (AID 1346795; active = well fitted inhibition curve with a large enough effect in the signal ratio in the repeat runs, not every such curve was filed as active; the % refers to the signal ratio; note: potency is the fitted concentration of half-maximal effect)
How it was run: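 Antagonist mode with agonist R5020 at 1 nM final and 16 hr incubation at 37C. Reporter was beta-lactamase driven by UAS in HEK293T (PR-UAS-bla), 2% charcoal-stripped serum; signal from LiveBLAzer FRET substrate, 2 hr at room temperature.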

[3] = qHTS assay to identify small molecule antagonists of the progesterone receptor (PR) signaling pathway - cell viability counter screen (AID 1346798); note: series mostly up to about 92 µM; nearly all actives have a fitted effect of over 50% in size
How it was run: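 Cytotoxicity read as CellTiter-Glo luminescence (30 min, room temperature) in the same wells as the beta-lactamase readout. HEK293T PR-UAS-bla cells in charcoal-stripped 2% FBS received compound and R5020, then 16 h at 37C, 5% CO2.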

[4] = qHTS assay to identify small molecule antagonists of the TGF-beta/Smad signaling pathway - cell viability counter screen (AID 1346824); note: nearly all actives have a fitted effect of over 50% in size
How it was run: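 SBE-bla HEK 293T cells were plated overnight at 37 C, then given compounds in DMSO plus TGF-beta1 (added as 0.25 ng/mL solution) for 5 hr. After the bla read, CellTiter-Glo was added to the same wells and luminescence read after 30 min at room temperature.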

[5] = qHTS assay to identify small molecule agonists of the TGF-beta/Smad signaling pathway - cell viability counter screen (AID 1346829); note: nearly all actives have a fitted effect of over 45% in size; note: potency is the fitted concentration of half-maximal effect
How it was run: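 Luminescence from CellTiter-Glo, read after a 30 min room-temperature incubation, gives cell viability of SBE-bla HEK 293T cells treated 5 hr with compounds at 37 C.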

[6] = qHTS assay to identify small molecule agonists of the TGF-beta/Smad signaling pathway (AID 1346859; active = well fitted activation curve with a large enough effect in the signal ratio in the repeat runs, not every such curve was filed as active; the % refers to the signal ratio; note: series mostly up to about 77 µM)
How it was run: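 Fluorescence (ex 405 nm; em 460 and 530 nm) was read 2 h after LiveBLAzer FRET substrate at RT. The preceding compound treatment of overnight-plated SBE-bla HEK293T cells lasted 5 h at 37 C.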

[7] = target: Thyrotropin-releasing hormone receptor (Homo sapiens) (UniProt P34981); assay: qHTS assay to identify small molecule antagonists of the thyrotropin-releasing hormone receptor (TRHR) signaling pathway (AID 1346877; active = well fitted inhibition curve with a large enough effect in the repeat runs, not every such curve was filed as active; note: series mostly up to about 51 µM)
Sequence of Thyrotropin-releasing hormone receptor (Homo sapiens) (P34981 whole entry, looked up): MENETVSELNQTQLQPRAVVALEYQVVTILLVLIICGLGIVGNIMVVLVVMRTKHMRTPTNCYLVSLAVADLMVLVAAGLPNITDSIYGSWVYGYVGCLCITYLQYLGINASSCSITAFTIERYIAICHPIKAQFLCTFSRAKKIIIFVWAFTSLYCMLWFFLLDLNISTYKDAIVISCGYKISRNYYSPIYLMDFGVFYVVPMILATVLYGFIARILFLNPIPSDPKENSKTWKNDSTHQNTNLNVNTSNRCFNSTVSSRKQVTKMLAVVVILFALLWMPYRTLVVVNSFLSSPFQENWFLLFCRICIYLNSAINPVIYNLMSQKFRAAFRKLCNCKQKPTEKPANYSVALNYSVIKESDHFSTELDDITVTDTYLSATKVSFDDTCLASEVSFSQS
How it was run: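 Human TRHR in HEK293 cells; inhibition of the intracellular calcium rise triggered by 1 nM TRH was followed by fluorescence over 3 min. Compounds were run at 15 concentrations, three replicates each.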

[8] = target: Thyrotropin-releasing hormone receptor (Homo sapiens) (UniProt P34981); assay: qHTS assay to identify small molecule agonists of the thyrotropin-releasing hormone receptor (TRHR) signaling pathway (AID 1346891; calls by dose curve; note: potency is the fitted concentration of half-maximal effect; for activation: series mostly up to about 58 µM)
How it was run: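 Agonist-mode intracellular calcium readout: kinetic fluorescence over 3 min at 1 s intervals after compound addition to TRHR-HEK293 cells (18 h seeded, 2 h dye-loaded at 37 C). Fifteen concentrations, triplicates.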

[9] = Human pregnane X receptor (PXR) small molecule agonists, qHTS cell viability counter screen (AID 1346977); note: nearly all actives have a fitted effect of over 50% in size; note: potency is the fitted concentration of half-maximal effect
How it was run: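 Same-well viability read: CellTiter-Fluor added after 23 hr compound exposure, fluorescence measured 1 hr later. Cells were PXR-Luc HepG2 seeded at 2,000/well in 5% charcoal-stripped FBS medium, rested 5 hr before dosing at 37 C.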

[10] = Caspase-3/7 induction in HepG2 cells by small molecules, qHTS assay (AID 1346978); note: nearly all actives have a fitted effect of over 15% in size; note: potency is the fitted concentration of half-maximal effect
How it was run: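 Wild-type HepG2 cells (2,000/well) were settled 5 h at 37 C, 5% CO2, then exposed to compounds in DMSO for 17 h. Caspase-3/7 activity was read by luminescence 30 min after adding Caspase-Glo 3/7 reagent at room temperature.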

[11] = Caspase-3/7 induction in CHO-K1 cells by small molecules, qHTS assay (AID 1346980); note: nearly all actives have a fitted effect of over 15% in size
How it was run: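 Wild-type cells were seeded at 1,500 per well and settled 5 hr at 37 C, 5% CO2, then exposed to DMSO-dissolved compounds for 17 hr. Caspase-Glo 3/7 reagent was added, and luminescence was read after 30min at room temperature.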

[12] = Caspase-3/7 induction in HepG2 cells by small molecules, qHTS cell viability counter screen (AID 1346981); note: nearly all actives have a fitted effect of over 30% in size; note: potency is the fitted concentration of half-maximal effect
How it was run: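 The parent HepG2 line is plated at 2,000 cells per well and rested 5 hr before compound pinning from DMSO stocks. Following a 16-hr treatment at 37 C, a fluorogenic live-cell substrate (CellTiter-Fluor) reports viability after 1 hr.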

[13] = target: Nuclear receptor subfamily 1 group I member 2 (Homo sapiens) (UniProt O75469); assay: Human pregnane X receptor (PXR) small molecule agonists, qHTS assay (AID 1346982); note: nearly all actives have a fitted effect of over 35% in size; note: potency is the fitted concentration of half-maximal effect
Sequence of Nuclear receptor subfamily 1 group I member 2 (Homo sapiens) (O75469 whole entry, looked up): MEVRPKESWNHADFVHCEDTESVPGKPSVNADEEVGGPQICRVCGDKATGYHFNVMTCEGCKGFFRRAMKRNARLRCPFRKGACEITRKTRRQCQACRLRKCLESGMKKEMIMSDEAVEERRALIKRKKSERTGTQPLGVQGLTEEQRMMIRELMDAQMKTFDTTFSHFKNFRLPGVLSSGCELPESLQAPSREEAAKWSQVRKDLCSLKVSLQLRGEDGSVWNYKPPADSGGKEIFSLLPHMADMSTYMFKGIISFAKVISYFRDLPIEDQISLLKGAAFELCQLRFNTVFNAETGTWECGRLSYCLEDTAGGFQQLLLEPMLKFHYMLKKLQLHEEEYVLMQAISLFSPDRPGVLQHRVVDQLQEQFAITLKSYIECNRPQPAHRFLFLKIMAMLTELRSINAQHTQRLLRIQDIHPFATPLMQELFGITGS
How it was run: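 After plating in 5% charcoal-stripped FBS and a 5 hr rest, PXR-Luc HepG2 cells received compounds in DMSO. Following 24 hr at 37 C, ONE-Glo was added and light output read.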

[14] = target: Acetylcholinesterase (Homo sapiens) (UniProt P22303); assay: Acetylcholinesterase (AChE) small molecule antagonists: colormetric cell-based qHTS assay (AID 1347395; calls by dose curve; note: nearly all actives have a fitted effect of over 30% in size; note: potency is the fitted concentration of half-maximal effect)
Sequence of Acetylcholinesterase (Homo sapiens) (P22303 whole entry, looked up): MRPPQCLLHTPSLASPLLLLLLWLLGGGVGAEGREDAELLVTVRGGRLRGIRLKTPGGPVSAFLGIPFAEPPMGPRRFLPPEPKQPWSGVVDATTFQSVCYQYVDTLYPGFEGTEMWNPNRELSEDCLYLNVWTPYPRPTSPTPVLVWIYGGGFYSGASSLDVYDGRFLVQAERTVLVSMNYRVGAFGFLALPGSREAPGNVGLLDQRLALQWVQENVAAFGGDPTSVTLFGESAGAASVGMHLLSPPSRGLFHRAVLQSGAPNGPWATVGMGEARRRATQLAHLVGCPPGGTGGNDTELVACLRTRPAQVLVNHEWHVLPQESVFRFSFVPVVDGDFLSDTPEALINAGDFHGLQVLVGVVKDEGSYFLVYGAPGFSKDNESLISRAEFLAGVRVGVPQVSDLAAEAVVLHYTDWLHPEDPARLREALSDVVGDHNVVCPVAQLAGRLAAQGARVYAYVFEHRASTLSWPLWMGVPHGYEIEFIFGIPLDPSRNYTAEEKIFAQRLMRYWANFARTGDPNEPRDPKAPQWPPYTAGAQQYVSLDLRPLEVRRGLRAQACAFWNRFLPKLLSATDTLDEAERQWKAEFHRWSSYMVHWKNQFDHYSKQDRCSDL
How it was run: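 Colorimetric readout: DTNB quantifies thiocholine from acetylthiocholine hydrolysed by endogenous AChE of SH-SY5Y cells (2,000/well, plated overnight). Compound pretreatment 30 min, substrate incubation 90 min, both 37 C.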

[15] = target: Acetylcholinesterase (Homo sapiens) (UniProt P22303); assay: Acetylcholinesterase (AChE) small molecule antagonists: enzyme-based qHTS assay (AID 1347397; calls by dose curve; note: nearly all actives have a fitted effect of over 55% in size; note: potency is the fitted concentration of half-maximal effect); conditions: Potency: AChE enzyme activity inhibition
How it was run: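 Tox21 library chemicals are tested in qHTS format against recombinant human AChE. The enzyme, dispensed at 50 mU/mL, sits with compound for 30 min at room temperature. A DTNB–acetylthiocholine cocktail follows, and colour is read after 10 min.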

[16] = qHTS assay to identify small molecule agonists of the progesterone receptor (PR) signaling pathway - cell viability counter screen (AID 1346799; calls by dose curve; note: nearly all actives have a fitted effect of over 45% in size; note: potency is the fitted concentration of half-maximal effect)
How it was run: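 Cytotoxicity measured by CellTiter-Glo luminescence (30 min, RT) in the same wells as the PR beta-lactamase agonist read. Those HEK293T cells had 16 h compound treatment at 37 C in 2% charcoal-stripped FBS medium.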

[17] = Caspase-3/7 induction in CHO-K1 cells by small molecules, qHTS cell viability counter screen (AID 1346979); note: nearly all actives have a fitted effect of over 35% in size; note: potency is the fitted concentration of half-maximal effect
How it was run: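 Cytotoxicity counter screen: CellTiter-Fluor added to compound-treated wild-type CHO-K1 cells at 16 h (37C, 5% CO2), fluorescence measured 1 h later; same wells as caspase-3/7 measurement.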

Row | SMILES | Potency [1] | Potency [2] | Potency [3] | Potency [4] | Potency [5] | outcome [6] | Potency [7] | Potency [8] | Potency [9] | Potency [10] | Potency [11] | Potency [12] | Potency [13] | Potency [14] | Potency [15] | Potency [16] | Potency [17]
1 | CCC1COC(Cn2cncn2)(c2ccc(Cl)cc2Cl)O1 (configuration not stated) | inactive | 27.3 µM (active) | inactive | inactive | inactive | inactive | inactive | inactive | inactive | inactive | inactive | inactive | 19.3 µM (active) | inactive | inactive |  | 
2 | CC(C)(C)c1ccc(OP(=O)(Oc2ccccc2)Oc2ccccc2)cc1 | inactive | 21.8 µM (active) | inactive | inactive | inactive | inactive | inactive | inactive |  | inactive |  | inactive | 13.8 µM (active) |  | 22.6 µM (active) |  | 
3 | NC1CCC(CC2CCC(N)CC2)CC1 (configuration not stated) | inactive | inactive |  | inactive | inactive | inactive | inactive | inactive | inactive | inactive | inactive | inactive | inactive | inactive | inactive | 26.8 µM (active) | inactive
4 | CC(Cc1ccc2c(c1)OCO2)NO (configuration not stated) | inactive | inactive | inactive |  | inactive | inactive | inactive | inactive | inactive | inactive | inactive | inactive | inactive | inactive | inactive |  | 
5 | O=[N+]([O-])c1cccc2cccc([N+](=O)[O-])c12 | inactive | 27.4 µM (active) | inactive |  | inactive | inactive | inactive | inactive |  | inactive |  | inactive | 30.8 µM (active) |  | inactive |  | inactive
6 | Nc1nc(N)c(N)c(N)n1 | 7.74 µM (active) | inactive | inactive | inactive | inactive |  | inactive | 39.1 µM (active) | inactive | inactive |  |  | inactive | inactive | inactive |  | 
7 | C[C@]12CC[C@H]3[C@@H](CCC4=CC(=O)CC[C@@H]43)[C@@H]1CC[C@@H]2OC(=O)CCc1ccco1 | 0.841 µM (active) | inactive | inactive | inactive | inactive | inactive | inactive | inactive | inactive | inactive |  | inactive |  | inactive | inactive |  | 
8 | CCOP(=S)(OCC)SC(CCl)N1C(=O)c2ccccc2C1=O (configuration not stated) | inactive | 27.3 µM (active) | inactive | inactive | inactive | inactive | inactive | inactive | inactive | inactive | inactive | inactive | 4.33 µM (active) | 31.7 µM (active) | 63.3 µM (active) |  | 
9 | COc1ccc2c3c1O[C@H]1[C@H](O)CC[C@H]4[C@@H](C2)N(C)CC[C@@]341 | inactive | inactive |  | inactive | inactive | inactive | inactive | inactive | inactive | inactive | inactive | inactive |  | inactive | inactive |  | inactive
10 | CCCCCCCCCCCCCCn1cc[n+](C)c1 | inactive | inactive |  |  | 49.1 µM (active) and 38.5 µM (active) and inactive | inactive |  |  | 12.2 µM (active) and 27 µM (active) | 43.4 µM (active) and inactive | inactive | 61.3 µM (active) and 67.8 µM (active) and 54.4 µM (active) | 3.86 µM (active) and 4.28 µM (active) and 21.7 µM (active) | 63.4 µM (active) and 70.2 µM (active) and inactive | 50.4 µM (active) and 70.2 µM (active) and inactive | 30.7 µM (active) and 42.8 µM (active) and inactive | 4.34 µM (active) and 8.54 µM (active) and 61.1 µM (active)
11 | CCCCCCCc1ccc(O)cc1 | inactive | 21.7 µM (active) | inactive | inactive |  | inactive | inactive | inactive |  |  |  |  | 61.1 µM (active) | inactive | inactive |  | 
12 | COc1ccc2c(c1OC)C(=O)O[C@@H]2[C@H]1c2cc3c(cc2CCN1C)OCO3 | inactive | inactive | inactive | inactive | inactive | inactive | inactive | inactive |  | inactive |  | 17.1 µM (active) | 30.3 µM (active) | inactive | inactive |  | 21.5 µM (active)
13 | O=S1(=O)OCC2C(CO1)C1(Cl)C(Cl)=C(Cl)C2(Cl)C1(Cl)Cl (configuration not stated) | inactive |  | inactive | inactive | inactive |  | inactive | inactive | inactive | inactive | inactive | inactive | 21.7 µM (active) | inactive | inactive | inactive | 48.6 µM (active)
14 | Cc1ccccc1OP(=O)(Oc1ccccc1C)Oc1ccccc1C | inactive |  | inactive | inactive | inactive | inactive | inactive | inactive |  | inactive | inactive | inactive | 27.4 µM (active) |  | inactive | inactive | 
15 | CC(C)=CC1C(C(=O)OC(C#N)c2cccc(Oc3ccccc3)c2)C1(C)C (configuration not stated) | inactive |  | inactive | inactive | inactive | inactive | inactive | inactive | inactive | inactive | inactive | inactive | 17.2 µM (active) | inactive | inactive |  | 
